A selection: hits, their analogues and other compounds. The true share with any hit is near 0.52%.
Vif-A3G inh: qHTS for Inhibitors of Vif-A3G Interactions: qHTS; Potency, µM (top dose mostly 46.1 µM), without a hit: top-dose activity, negative = active, actives largely listed as inhibitors; DNA dC->dU-editing enzyme APOBEC-3G (Homo sapiens), Q9HC16; AID 602310, 2012; HeLa A3G-eYFP + Vif (tagged APOBEC3G with the HIV-1 protein that degrades it), YFP fluorescence, overnight; 410,000 compounds, 0.076% hits; further: on the % scale 0 is the no-effect control and ±100 the full control effect; nearly all actives have a fitted effect of over 60% in size
Target sequence (Q9HC16 whole entry, looked up): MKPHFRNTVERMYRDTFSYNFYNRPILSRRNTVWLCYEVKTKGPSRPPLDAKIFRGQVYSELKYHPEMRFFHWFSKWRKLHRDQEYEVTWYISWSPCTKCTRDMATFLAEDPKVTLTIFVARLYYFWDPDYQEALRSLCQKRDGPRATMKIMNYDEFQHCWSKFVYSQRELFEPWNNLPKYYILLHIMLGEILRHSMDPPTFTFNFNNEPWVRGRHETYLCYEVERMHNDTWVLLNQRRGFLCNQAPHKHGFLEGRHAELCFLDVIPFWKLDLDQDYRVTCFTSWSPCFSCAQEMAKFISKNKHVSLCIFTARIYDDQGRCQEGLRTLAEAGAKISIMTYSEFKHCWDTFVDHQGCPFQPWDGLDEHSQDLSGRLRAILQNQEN
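HeLa cells stably expressing Vif and C-terminally eYFP-tagged A3G, seeded overnight at 37 deg C, then exposed to compound by pintool overnight at 37 deg C. Rise in yellow fluorescence (Ex 488/Em 500-530, Acumen) marks blocked Vif-driven A3G degradation.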
PINK1 expr mod: A Quantitative High throughput Screen to Identify Chemical Modulators of PINK1 Expression; PINK1 immunofluorescence, high-content cytometry, 24 h; Potency, µM (doses to about 76.6 µM), for the others: at the highest dose activation (PINK1 increase), most hits filed as activators; 410,000 compounds, 0.2% hits; active means well fitted activation curve with a large enough effect; inconclusive means small, poorly fitted or top-dose-only effect; cell line not stated here; further: % of control where 0% means no effect; nearly all actives have a fitted effect of over 65% in size
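Fluorescence from anti-PINK1 antibody, together with nuclear and cell stains, was scanned on a laser-scanning cytometer. Before staining, stable-line cells were incubated 24 hours with compounds at 5 concentrations; primary antibody 12 h at 10 degrees C.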
Epigenetic derep: Quantitative High-Throughput Screen for Regulators of Epigenetic Control | murine LDR cells, GFP reporter derepression, 30 h | Potency, µM (highest dose often 53.9 µM), for inactives: at the top dose GFP activation, most hits filed as activators | 280,000 compounds, 0.2% hits | AID 1865, 2009; further: % of control where 0% means no effect; nearly all actives have a fitted effect of over 60% in size
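Murine LDR cells bearing a silenced CMV-driven GFP reporter were exposed to compound for 30 h at 37 C. After PBS washes, GFP-positive cells (20-120 um objects) counted by laser-scanning microplate cytometry.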
Vif-APOBEC3F blk: qHTS for Inhibitors of Vif-A3F Interactions: qHTS; HeLa A3F-eYFP + Vif (tagged APOBEC3F with the HIV-1 protein that degrades it), YFP fluorescence increase; Potency, µM (series often up to 46.1 µM), for inactives: top-dose activity, negative = active; 390,000 compounds, 0.2% hits; AID 602313, 2012; further: % of control where 0% means no effect; nearly all actives have a fitted effect of over 65% in size
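HeLa cells stably expressing Vif plus C-terminally eYFP-tagged A3F were seeded, incubated overnight at 37 deg C, dosed with compound, incubated overnight again at 37 deg C. Yellow fluorescence (Ex 488/Em 500-530) reported blocked Vif-mediated A3F-eYFP degradation.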
Starred values were filed as active, the others as inactive; ? = inconclusive; . = no result shown; [ ] = dose if it differs, or a comment. Unless noted, the call rests on the fitted dose curve; in most records, active means well fitted curve in the direction sought with a large enough effect; inconclusive means small, poorly fitted or top-dose-only effect, or another doubt; inactive means no such curve, though single readings can be large; an effect the other way counts as inactive or inconclusive. Potency means the concentration at half of the fitted maximal effect.

SMILES	Vif-A3G inh	PINK1 expr mod	Epigenetic derep	Vif-APOBEC3F blk
N#C/C(=N\Nc1ccc([N+](=O)[O-])cc1)C(N)=S	7%	25µM*	2%	4%
Cc1[nH]c2ccccc2c1/C=N/NC(=O)c1ccccc1	-5%	1%	.	0%
Cc1ccccc1N1C(=O)c2cccc3c(N(C)CCO)ccc(c23)C1=O	7%	.	13%	13µM*
COC(=O)c1cccc(C(=O)N2CCc3c(C(=O)OC)c(OCc4ccccn4)cc(=O)n3CC2)c1	.	-1%	.	.
O=C(/C=C/c1ccccc1)C1C(=O)c2ccccc2C1=O	2%	-1%	1%	-6%
COc1ccc2c(Cl)c(C(=O)N/N=C3\CCCC(=O)C3)sc2c1	2.8µM*	3%	11µM*	?
N#C/C(=C/c1ccc(N2CCCCC2)cc1)c1cccc(F)c1	-5%	?	2%	7%
CCOC(=O)N1CCC(Nc2nc3ccccc3nc2NS(=O)(=O)c2ccc(Cl)cc2)CC1	-2%	-1%[38.3 µM]	-1%	32µM*
COc1ccccc1C1CC(c2ccccc2)=NN1S(=O)(=O)c1ccccc1 (stereo not given)	-5%	0%	2%	2%
CC[n+]1ccccc1/C=C/c1ccc(N(C)C)cc1	?	?	16µM*	22µM*
CCOc1nc(-c2ccc(OC)cc2)ccc1-c1noc(C)n1	2%	-2%[38.3 µM]	0%	-2%
COCCNC(=O)c1cn(C2CCN(C3CCCC3)CC2)nn1	.	0%	.	.
COc1cc(N2CCCC2)c(OC)cc1/C=c1/sc2nc3ccccc3n2c1=O	.	.	2.8µM*	.
O=C(Cc1n[nH]c(=O)c2ccccc12)OCC(=O)c1ccc(F)cc1	-4%	1%	.	-21%
COc1ccc2nc3ccccc3nc2c1NC(=O)c1ccc(Br)cc1	?	14µM*	5%	6.3µM*
Cc1ncc2c(c1CNS(=O)(=O)N(C)C)CCN(C(=O)/C=C/c1cccc(F)c1)C2	.	0%	.	.
Cc1onc(-c2c(F)cccc2Cl)c1C(=O)O/N=C(\N)c1ccc([N+](=O)[O-])o1	22µM*	-1%	-2%	5%
Cc1cn2cc(CNC(=O)CN3Cc4ccccc4OC(c4ccccc4F)C3)nc2s1 (stereo not given)	.	-1%	.	.
CC(C)N1CCc2c(sc(NC(=S)NC(=O)c3ccccc3)c2C#N)C1	?	-1%	0%	?
COc1cccc(CNC(=O)c2c(OC)cc(=O)n3c2CCN(C(=O)C2=C(C)OCCO2)CC3)c1	.	-1%	.	.
CN(C)c1ccc(/C=C2\Cc3ccccc3C2=O)cc1	3.2µM*	0%	.	.
CN(C)S(=O)(=O)c1ccc2[nH]cc(/C=C/c3nc4ccccc4c(=O)n3-c3ccccc3)c2c1	-25%	11µM*	0%	-15%
C[C@@H]1CN(Cc2ccc3c(c2)CN(C(=O)CN2CCOc4ccccc4C2)CCO3)C[C@H](C)O1	.	1%	.	.
OC(c1cccnc1)c1ccc2c(c1)CN(Cc1cn(-c3ccccc3)nc1-c1ccccc1)CCO2 (stereo not given)	.	0%	.	.
COC(=O)c1sc2cc([N+](=O)[O-])cc(SCC(C)C)c2c1N	10µM*	?	?	10µM*
SMILES	Vif-A3G inh	PINK1 expr mod	Epigenetic derep	Vif-APOBEC3F blk
N#CCC(=O)N/N=C/c1ccc(N2N=C(c3ccccc3)CC2c2ccccc2)cc1 (stereo not given)	?	27%	.	6.3µM*
COc1ccc(/C=C2\SC(=S)N(CCCCCC(=O)Nc3cc(C)on3)C2=O)cc1OC	0%	14µM*	.	-8%
CCCCCCc1cc2cc(C(=O)Nc3ccccc3OC)c(=O)oc2cc1O	-1%	?	-1%	3%
NC(=S)N/N=C\c1ccccc1OCc1ccccc1	-17%	1%	-1%	8%
CCOC(=O)[C@@H]1[C@H]2COc3cc(OC)ccc3[C@@H]2N2C(=O)N(c3ccc(C(F)(F)F)cc3)C(=O)[C@@]12C	0%	1%	.	2%
OC1CCN(Cc2ccc3c(c2)CN(C/C=C/c2ccco2)CCO3)CC1	.	1%	.	.
CCN(Cc1ccccc1)S(=O)(=O)c1cc(C(=O)Nc2cc(Cl)cc(Cl)c2)ccc1F	11%	45µM*	1%	0%
O=Cc1s/c(=N\S(=O)(=O)c2ccccc2)n(CCCCl)c1Cl	?	-1%	?	28µM*
Cc1cc(Nc2cc(Cl)ccc2C)n2nc(-c3ccccc3)nc2n1	0%	5%	25µM*	5%
Cc1cc(Nc2ccccc2F)n2nc(-c3ccccc3)nc2n1	-1%	3%	-3%	0%
Cc1c(C(=O)NCC(C)C)sc2ncnc(NCC3CCCO3)c12 (stereo not given)	.	0%	.	.
CC[n+]1ccc(/C=C2\Sc3ccccc3N2CCCS(=O)(=O)[O-])c2ccccc21	?	-2%	2%	3.5µM*
CCC1CN(CCNC(=O)c2cc3ccccc3oc2=O)Cc2cc(OC)ccc2O1 (stereo not given)	.	0%	.	.
Cc1ccccc1N(C)S(=O)(=O)c1nnc(NC(=O)c2ccccc2F)s1	-5%	0%	0%	3%
CCOc1ccccc1N1CC(c2nc3ccccc3n2CCOc2ccc(OC)cc2)CC1=O (stereo not given)	-8%	3%	0%	-8%
CN(C)c1ccc(/C=C/c2cc[n+](C)cc2)cc1	?	4%	11µM*	?
COc1ccc2nc(/C(C#N)=C\c3ccc(Oc4ccc([N+](=O)[O-])cn4)cc3)[nH]c2c1	-19%	11µM*	10%	?
Cc1cccc2cc3c(N)c(C(=O)N4CCc5ccccc54)sc3nc12	?	9%	?	4.5µM*
OCCCn1c(C2CCCN2c2nc(-c3ccc(F)cc3)cs2)nc2cc(Cl)c(N3CCCCC3)cc21 (stereo not given)	1%	1%	.	25µM*
O=C1NC(=Nc2ccccc2Cl)S/C1=C\c1cc([N+](=O)[O-])ccc1O	13µM*	2%	.	?
CC(=O)N1CCc2c(sc(NC(=O)c3ccc([N+](=O)[O-])o3)c2C#N)C1	-20%	-1%	11µM*	-17%
O=C1S/C(=C\c2ccc(N3CCOCC3)o2)C(=O)N1Cc1c(F)cccc1Cl	?	?	8.9µM*	?
CSc1nsc(/C=C/Nc2ccc(F)cc2F)c1C#N	?	6%	4µM*	?
CC(=O)c1ccc(-c2ccc3c4c(ccc3c2)OC(CNC(=O)[C@@H]2CCCN2C(C)=O)C4)s1 (stereo not given in full)	.	0%	.	.
CC(C)C(NC(=O)c1ccoc1)c1nnc2n1CCN(Cc1ccc3c(c1)Cc1ccccc1-3)CC2 (stereo not given)	.	0%	.	.
SMILES	Vif-A3G inh	PINK1 expr mod	Epigenetic derep	Vif-APOBEC3F blk
Cc1cc2cc3c(cc2nc1SCc1ccccn1)OCCO3	1%	8%	0%	-9%
O=C(CC1CC2CCC1C2)Nc1nc(-c2ccccn2)cs1 (stereo not given)	1%	7%	4%	13µM*
O=C(O)c1ccc(N/N=C/c2ccc(-c3cccc(Cl)c3)o2)cc1	-25%	?	8%	3%
c1ccc(-c2n[nH]c(-c3ccccn3)n2)cc1	-7%	-1%	22µM*	7%
O=C(CN1C(=O)c2cccc3cccc1c23)Nc1ccc(S(=O)(=O)N2CCOCC2)cc1	0%	4%	-1%	-8%
CCOC(=O)/C=c1\s/c(=C\c2ccc3cc(OC)ccc3c2)c(=O)n1CC(=O)NCc1ccc2c(c1)OCO2	2%	20µM*	7.9µM*	-3%
CCOC(=O)N1CCN(C(=O)CCN2C(=O)/C(=C\c3ccc(OC)c(OC)c3)SC2=S)CC1	?	32µM*	.	?
COc1ccc(C2c3ccc(O)cc3Oc3ncn4nc(-c5ccccn5)nc4c32)cc1OC (stereo not given)	-2%	8%	0%	-17%
